{"source": "PubChem BioAssay (Tox21)", "note": "Results filed as inconclusive are left out. Active and inactive are the calls of the source. The call rests on the fitted dose curve; in most records, active means well fitted cell-killing curve with a large enough effect in the repeat runs; inconclusive means weak or mixed curves, or effect the other way; inactive means flat fitted curve, though single readings scatter. On the % scale 0 is the no-effect control and ±100 the full control effect; potency means the concentration at half of the fitted maximal effect."}
{"experiment": "cAMP Responsive Elements (CRE) small molecule antagonists, cell-based qHTS assay: qHTS cell viability counter screen (AID 2060913); further: nearly all actives have a fitted effect of over 40% in size", "details": "CRE-bla HEK293T viability, CellTiter-Glo luminescence, 5 h; series mostly up to 92.4 µM; viability change, negative = cytotoxic: at the top concentration", "outline": "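CRE-bla HEK293T cells were seeded in assay medium with 10% dialyzed FBS, incubated 18 hrs at 37 C, then exposed to compounds plus 0.25 uM final NKH477 for 3 hrs. Viability was read by CellTiter-Glo luminescence after 30 min, in the same wells.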"}
{"smiles": "CCCC[P+](C)(CCCC)CCCC", "viability change, negative = cytotoxic": "-15.8% (inactive)"}
{"smiles": "CN1CCC(OC(c2ccccc2)c2ccccc2)CC1", "viability change, negative = cytotoxic": "-0.0711% [at 42.5 µM] (inactive)"}
{"smiles": "O=C(c1ccccc1)C1(O)CCCCC1", "viability change, negative = cytotoxic": "1.28% (inactive)"}
{"smiles": "CCCCC(=O)O[C@]1(C(=O)CO)[C@H](C)C[C@H]2[C@@H]3CCC4=CC(=O)C=C[C@]4(C)[C@@]3(F)[C@@H](O)C[C@@]21C", "viability change, negative = cytotoxic": "1.25% [at 42.5 µM] (inactive)"}
{"smiles": "CC1=CC(C)(C)Nc2ccccc21", "Potency": "inactive"}
{"smiles": "OCC(CBr)(CBr)CBr", "viability change, negative = cytotoxic": "-8.37% (inactive)"}
{"smiles": "COc1cc(C)nc(-n2nc(C)cc2OC)n1", "viability change, negative = cytotoxic": "1.88% [at 42.5 µM] (inactive)"}
{"smiles": "Cc1cccc(N(C)C(=S)Oc2ccc3c(c2)C2CCC3C2)c1", "note": "(stereo not given)", "viability change, negative = cytotoxic": "-10.3% [at 42.5 µM] (inactive)"}
{"smiles": "CCOc1nc2cccc(C(=O)OC(C)OC(=O)OC3CCCCC3)c2n1Cc1ccc(-c2ccccc2-c2nn[nH]n2)cc1", "note": "(stereo not given)", "Potency": "48.5 µM (active)"}
{"smiles": "O=C(O)C(=O)Cc1ccccc1", "viability change, negative = cytotoxic": "9.83% (inactive)"}
{"smiles": "CC[C@H]1O[C@]2(CC[C@@H]1C)C[C@@H]1C[C@@H](C/C=C(\\C)C[C@@H](C)/C=C/C=C3\\CO[C@@H]4[C@H](O)C(C)=C[C@@H](C(=O)O1)[C@]34O)O2", "Potency": "30.4 µM (active)"}
{"smiles": "Cc1cc(C(C#N)c2ccc(Cl)cc2)c(Cl)cc1NC(=O)c1cc(I)cc(I)c1O", "note": "(stereo not given)", "viability change, negative = cytotoxic": "-7.68% [at 42.5 µM] (inactive)"}
{"smiles": "COc1c(N2CCNC(C)C2)c(F)cc2c(=O)c(C(=O)O)cn(C3CC3)c12", "note": "(stereo not given)", "viability change, negative = cytotoxic": "-0.481% [at 42.5 µM] (inactive)"}
{"smiles": "CCOc1nc(F)cc2nc(S(=O)(=O)Nc3c(Cl)cccc3C(=O)OC)nn12", "viability change, negative = cytotoxic": "-12.5% (inactive)"}
{"smiles": "O=C1OC(OC(=O)c2cccnc2Nc2cccc(C(F)(F)F)c2)c2ccccc21", "note": "(stereo not given)", "viability change, negative = cytotoxic": "1% [at 42.5 µM] (inactive)"}
{"smiles": "N[C@@H](Cc1c[nH]c2ccccc12)C(=O)O", "Potency": "inactive"}
{"smiles": "Cc1ccc(C(C)OC(=O)C2(C)CCC(C(=O)O)C2(C)C)cc1", "note": "(stereo not given)", "viability change, negative = cytotoxic": "1.43% [at 42.5 µM] (inactive)"}
{"smiles": "Cc1ccc(C#N)cc1", "viability change, negative = cytotoxic": "9.55% (inactive)"}
{"smiles": "Cc1ccc(C(=O)C(C)CN2CCCCC2)cc1", "note": "(stereo not given)", "viability change, negative = cytotoxic": "1.01% [at 42.5 µM] (inactive)"}
{"smiles": "C=CCCCCCC", "viability change, negative = cytotoxic": "-2.18% (inactive)"}
